Results: PubChem BioAssay AID1233 (SRMLSC, 2008)
Entries with a potency or affinity are not part of this list. Active and inactive are the calls of the source.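 The calls were made as follows: active = a dose-response curve fit returns a half-maximal inhibitory concentration, extrapolated values included; inactive = the fit returns no such concentration.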

The molecules below were run against HMG-CoA reductase [Enterococcus faecalis] (UniProt Q9FD70) (assay: class II HMG-CoA reductase inhibition potency – biochemical, Enterococcus faecalis, confirmation (AID 1233)). Conditions: purified E. faecalis HMGR, NADPH absorbance 340 nm kinetics; series mostly up to 100 µM.

outcome, inactive:
COc1ccc(-c2nc(CN3CCCCC3c3cccnc3)c(C)o2)c(F)c1 (stereo not drawn)
O=C(COC(=O)c1cc(S(=O)(=O)N2CCCCC2)ccc1N1CCOCC1)NC1CCS(=O)(=O)C1 (stereo not drawn)
O=C(Nc1ccc(Oc2ccccc2)cc1)c1ccc(Cn2c(=O)[nH]c3ccsc3c2=O)cc1
CCn1c(SCC(=O)N/N=C/c2ccc(C)o2)nnc1-c1ccccc1
COC(=O)[C@@]1(Cc2ccc(OC)cc2)[C@H]2c3cc(C(=O)N(C)C)n(CCc4ccc(OC)c(Br)c4)c3C[C@H]2CN1C(=O)c1ccccc1
Cc1ccc(Cl)cc1NC(=O)COC(=O)C12CC3CC(CC(C3)C1)C2
N#CC(c1ccc(Cl)cc1)c1nc2ccccc2nc1C(F)(F)F (stereo not drawn)
O=[N+]([O-])/C(=C\Nc1ccccc1Cl)S(=O)(=O)c1ccccc1
COc1cc(OC)c(C(=O)NC2CC(C)(C)NC(C)(C)C2)cc1OC
N#CCCCn1c(=O)oc2ccccc21
O=C(CCCn1ncn2c(cc3occc32)c1=O)N1CCc2ccccc2C1
CCOC(=O)C(NC(C)=O)(Nc1ccc(S(=O)(=O)Nc2cc(C)nc(C)n2)cc1)C(F)(F)F (stereo not drawn)
O=C(CSCc1ccc(Cl)cc1)NCC1CCCO1 (stereo not drawn)
Cc1ccc(OCC(O)CN2C(=O)NC(C)(C)C2=O)cc1 (stereo not drawn)
COc1ccccc1C(=O)N/C(=C/c1ccc(Br)cc1)C(=O)NCC(=O)O
Cc1[nH]nc2c1C(CCc1ccccc1)C(C#N)=C(N)O2 (stereo not drawn)
Cn1c(CN2CCCC2)c(C#N)c2ccccc21
COc1ccc(N2C(=O)C(CN3CCCCC3)C2c2ccccc2)cc1 (stereo not drawn)
O=C1c2ccccc2C(=O)N1CCN1CCCCC1
CC(C)[C@H](NC(N)=O)C(=O)Nc1cccc(S(=O)(=O)N2CCOCC2)c1
COc1ccc(/C=C/C(=O)NC(=S)NNC(=O)c2cccnc2)cc1OC
S=C(NCCc1ccccc1)N1CCN(Cc2ccccc2)CC1
Cc1cc(C(=O)N/N=C2\CCCC(=O)C2)c(C)n1-c1ccccc1
OCC1CCCN(C(=S)Nc2ccc(Nc3ccccc3)cc2)C1 (stereo not drawn)
COc1ccc(N=CC2=C(O)c3ccccc3C2=O)c(OC)c1
CCCCc1c(O)nc(SCC(=O)c2ccccc2)[nH]c1=O
CCOc1cc(S(=O)(=O)N(CC)CC)c(OCC)cc1-n1cnnn1
CCCC(=O)Nc1sc(C(=O)Nc2cccc(N)c2)c(C)c1C(=O)OC
C[C@H]1[C@H](C)CC[C@]2(C(=O)O)CC[C@]3(C)C(=CC[C@@H]4[C@@]5(C)C[C@@H](O)[C@H](O)C(C)(C)[C@@H]5CC[C@]43C)[C@H]12
CC(=O)N1CCN(S(=O)(=O)c2ccc(C)c([N+](=O)[O-])c2)C1C(C)C (stereo not drawn)
O=C(Oc1ccccc1O)c1cccc2ccccc12
Cn1c(SCC(=O)c2ccc(F)cc2)nnc1-c1cccnc1
CSc1nc(-c2ccc(C)cc2)nc(C(Cl)Cl)n1
O=C(O)CCC(=O)NC(c1ccccc1)c1ccccc1
CCc1nnc(NC(=O)CN2CCN(c3nc(-c4ccccc4)cs3)CC2)s1
Cc1ccc(Cl)cc1N=C(N)N=C(N)N
COc1ccc(CN2CCN(CCC(C)C)C(CCO)C2)cc1Cn1cccn1 (stereo not drawn)
CCOC(=O)NC(=O)CN1C(=O)NC(C)(c2ccccc2)C1=O (stereo not drawn)
